Source: PubChem BioAssay
HT1080 IDH1KD tx: qHTS for induction of synthetic lethality in tumor cells producing 2HG: qHTS for the HT-1080-IDH1KD cell line. AID 686971, 2013. HT-1080 IDH1 knockdown viability, ATP luminescence, 48 h. Potency, µM (top dose mostly 46.1 µM), for the others: top-dose activity, negative = toxicity, hits mostly cytotoxic. 2% of 360,000 active;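 further: potency means the concentration at half of the fitted maximal effect; 0% = DMSO wells and -100% = cell-free medium wells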
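CellTiter-Glo luminescence after 48 h compound exposure at 37 degrees C of IDH1-knockdown HT-1080 cells in 5% FBS RPMI. %Activity scaled between DMSO wells and cell-free media wells, with curves fitted and assigned curve classes.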
DT40 TDP1 no CPT: qHTS for Inhibitors of human tyrosyl-DNA phosphodiesterase 1 (TDP1): qHTS in cells in absence of CPT. DT40 Tdp1-/- hTDP1 cells, no CPT, ATP luminescence, 48 h. Potency, µM (titrated, usually from 46.2 µM), without a hit: top-dose activity change, negative = growth inhibition, hits mostly inhibitors. 15% of 420,000 active. AID 686978, 2013; further: potency means the concentration at half of the fitted maximal effect; nearly all actives have a fitted effect of over 55% in size
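Chicken DT40 Tdp1-/- cells stably complemented with human TDP1 were seeded at 400 cells/well with DMSO in place of 20 nM camptothecin. After compound pinning, cells grew at least 48 hr at 37 °C; viability read by CellTiter-Glo luminescence.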
HT1080NT lethal: qHTS for induction of synthetic lethality in tumor cells producing 2HG: qHTS for the HT-1080-NT fibrosarcoma cell line | HT-1080-NT fibrosarcoma viability, CellTiter-Glo ATP luminescence, 48 h | Potency, µM (series often up to 46.1 µM), without a hit: top-dose activity, negative = less viability, usual class: cytotoxic | 1.6% of 360,000 active;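 further: NT is the 2HG producing partner of a matched IDH1 knockdown line; potency means the concentration at half of the fitted maximal effect; 0% = DMSO-treated cells and -100% = media-only wells without cells; nearly all actives have a fitted effect of over 55% in size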
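HT-1080-NT fibrosarcoma cells (2HG-overproducing), 750 cells/well in RPMI with 5% FBS, dosed after 2 h and incubated 48 h at 37C. CellTiter-Glo luminescence normalized to DMSO and no-cell wells; concentration-response curves fitted and classed.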
12-LOX inh: Primary qHTS assay for inhibitors of human arachidonate 12S-lipoxygenase (ALOX12): Round 2 | purified 12hLO, xylenol orange hydroperoxide absorbance | Potency, µM (titrated, usually from 108 µM), inactives show at the highest dose activity change, negative = inhibition, actives largely listed as inhibitors | 1.1% of 580,000 active | AID 1671190, 2021; further: potency means the concentration at half of the fitted maximal effect
Target sequence (P18054 whole entry, looked up): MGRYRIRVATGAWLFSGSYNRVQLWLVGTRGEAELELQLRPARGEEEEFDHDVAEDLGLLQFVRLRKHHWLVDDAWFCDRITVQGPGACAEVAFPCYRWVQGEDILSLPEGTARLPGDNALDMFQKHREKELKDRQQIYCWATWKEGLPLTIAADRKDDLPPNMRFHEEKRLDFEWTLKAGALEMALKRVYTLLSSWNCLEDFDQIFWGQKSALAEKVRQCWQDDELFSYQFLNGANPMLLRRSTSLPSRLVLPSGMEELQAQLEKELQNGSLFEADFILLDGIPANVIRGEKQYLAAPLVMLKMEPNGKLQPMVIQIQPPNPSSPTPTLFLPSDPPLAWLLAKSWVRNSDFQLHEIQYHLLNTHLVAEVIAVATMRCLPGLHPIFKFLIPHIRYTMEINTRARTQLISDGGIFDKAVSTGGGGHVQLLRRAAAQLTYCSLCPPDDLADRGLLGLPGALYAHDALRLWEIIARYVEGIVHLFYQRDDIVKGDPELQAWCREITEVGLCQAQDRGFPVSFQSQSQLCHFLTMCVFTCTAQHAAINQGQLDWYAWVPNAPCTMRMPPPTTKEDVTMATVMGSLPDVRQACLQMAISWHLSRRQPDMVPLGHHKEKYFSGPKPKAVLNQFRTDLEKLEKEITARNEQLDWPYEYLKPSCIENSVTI
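Hydroperoxide product was detected by ferrous iron/xylenol orange as the 573 to 405 nm absorbance ratio. Arachidonic acid at 40 uM (final) was turned over for 30 min at room temperature by 150 nM human 12hLO, pH 7.0 Hepes buffer, after 15 min compound preincubation.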
TDP1 cell CPT: qHTS for Inhibitors of human tyrosyl-DNA phosphodiesterase 1 (TDP1): qHTS in cells in presence of CPT; 12% of 420,000 active; Potency, µM (highest dose often 46.2 µM), without a hit: at the highest dose activity change, negative = growth inhibition, most hits filed as inhibitors; AID 686979, 2013; chicken DT40 Tdp1-/-;hTDP1 cells + 20 nM CPT, ATP luminescence, 48 h; further: potency means the concentration at half of the fitted maximal effect; nearly all actives have a fitted effect of over 55% in size
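Chicken DT40 Tdp1-/- cells complemented with human TDP1, 400 cells/well, exposed to compounds plus 20 nM camptothecin for at least 48 h at 37 C; viability read as ATP content by CellTiter-Glo luminescence.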
IL1B secr inh: qHTS for Inhibitors of Inflammasome Signaling: IL-1-beta AlphaLISA Primary Screen; THP-1 LPS/ATP IL-1B secretion, AlphaLISA, 16 h; hits give low values; 4.7% of 360,000 active; AID 743279, 2014; activity change, % at 57.5 µM; in the data active means activity change below about -50%; inconclusive means mostly about -30% to -49%
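Secreted IL-1B measured by AlphaLISA bead assay after 16 h compound exposure of THP-1 cells; compounds (final up to 57.5 uM) added 1 h before LPS (250 ng/mL) and ATP (1.25 mM) stimulation; lower signal means less secretion.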
An asterisk follows results filed as active; [ ] = remark or other dose. This is one part of a sample in which hits are shown more often than they occur. Unless noted, the call rests on the fitted dose curve; in most records, active means well fitted curve in the direction sought with a large enough effect; inconclusive means small, poorly fitted or top-dose-only effect, or another doubt; inactive means no such curve, though single readings can be large; an effect the other way counts as inactive or inconclusive. Unless noted, on the % scale 0 is the no-effect control and ±100 the full control effect.

COc1ccccc1Cc1c(-c2ccc(Cl)cc2)nc2ccc(Br)cn12 was read as HT1080 IDH1KD tx -10.9%, DT40 TDP1 no CPT inconclusive, HT1080NT lethal -11.3%, 12-LOX inh inconclusive, TDP1 cell CPT 20.6µM* and IL1B secr inh 3.2.
`CC(C)(O)[C@H]1CC[C@@](C)([C@H]2[C@@H](O)C[C@@]3(C)[C@@H]4C[C@H](O[C@@H]5O[C@H](CO)[C@@H](O)[C@H](O)[C@@H]5O)[C@H]5C(C)(C)[C@@H](O[C@@H]6OC[C@@H](O)[C@H](O)[C@@H]6O)CC[C@@]56C[C@@]46CC[C@]23C)O1` gave 12-LOX inh 1.9%.
`COc1ccc(C2c3[nH]c4ccccc4c3CCN2C(=O)CCC2CCCC2)cc1` (configuration not stated) gave DT40 TDP1 no CPT inconclusive, 12-LOX inh -26.2% and TDP1 cell CPT 20.6µM*.
`O=S1(=O)CCOC[C@H](CC2CCCCC2)N1Cc1ccc(Cl)cc1` gave HT1080 IDH1KD tx -0.9%, DT40 TDP1 no CPT 3.55µM*, HT1080NT lethal -3.2%, 12-LOX inh 12.3%, TDP1 cell CPT 2.82µM* and IL1B secr inh 10.5.
For CC1CCC(NC(=O)Nc2cccs2)CC1 (configuration not stated) the results were HT1080 IDH1KD tx -2.8%, DT40 TDP1 no CPT -14.6%, HT1080NT lethal -5.6%, 12-LOX inh 12.6µM*, TDP1 cell CPT -25.6% and IL1B secr inh -0.2.
Screening O=C(NCc1ccco1)c1ccc(Cn2c(SCc3ccccc3)nc3cccnc32)cc1 returned DT40 TDP1 no CPT 25.9µM*, 12-LOX inh -11.3% and TDP1 cell CPT 4.11µM*.
`CCOC(=O)c1ccc(NC(=O)c2sc3nc(N4CCOCC4)c4c(c3c2N)CCCC4)cc1` gave HT1080 IDH1KD tx -0.4%, DT40 TDP1 no CPT 16.4µM*, HT1080NT lethal 0.7%, 12-LOX inh -8.3%, TDP1 cell CPT inconclusive and IL1B secr inh 16.9.
`COC(=O)Cn1c(Nc2cccc(C)c2)nc2c1c(=O)n(C)c(=O)n2C` gave 12-LOX inh -3.3%.
For CCN(c1ccccc1)S(=O)(=O)c1ccc(C(=O)Nc2nnc(CSC)o2)cc1 the results were HT1080 IDH1KD tx inconclusive, DT40 TDP1 no CPT 9.2µM*, HT1080NT lethal -16.5%, 12-LOX inh -6.6%, TDP1 cell CPT inconclusive and IL1B secr inh 69.0.
Screening COc1ccccc1OCc1nc(C#N)c(NCc2ccc3c(c2)OCO3)o1 returned 12-LOX inh 2.3%.
Screening OCCC1CN(CCCc2ccccc2)CCN1Cc1ccc(F)cc1 (configuration not stated) returned HT1080 IDH1KD tx -3.8%, DT40 TDP1 no CPT -25.1%, HT1080NT lethal -9.7%, 12-LOX inh 9.9%, TDP1 cell CPT 0.3% and IL1B secr inh -15.6.
CCCn1nc(C(=O)Nc2cccc(OC)c2)c2ccccc2c1=O was read as 12-LOX inh -1.9%.
Screening COc1ccc(S(=O)(=O)N2CCCC(C(=O)N3CCN(C)CC3)C2)cc1Cl (configuration not stated) returned HT1080 IDH1KD tx 4.2%, DT40 TDP1 no CPT -22.2%, HT1080NT lethal -0.6%, 12-LOX inh -3.6%, TDP1 cell CPT -17.7% and IL1B secr inh -6.0.
For CCC(Sc1nnc(C)n2c1cc1sccc12)C(=O)Nc1ccccc1F (configuration not stated) the results were DT40 TDP1 no CPT 20.6µM*, 12-LOX inh inconclusive and TDP1 cell CPT inconclusive.
For O=C(Cc1cc(=O)[nH][nH]1)N/N=C/C=C/c1ccccc1 the results were HT1080 IDH1KD tx -9.2%, DT40 TDP1 no CPT 29.1µM*, HT1080NT lethal -8.8%, 12-LOX inh 0.0%, TDP1 cell CPT inconclusive and IL1B secr inh inconclusive.
For CNC(=O)[C@H]1C[C@H](Oc2ccccc2)CN1C(=O)NCc1ccccc1 the results were 12-LOX inh 9.4%.
`CCOc1ccccc1CN1CCCC2(Cc3ccccc3CNC2=O)C1` (configuration not stated) gave 12-LOX inh -0.4%[6.33 µM].
COc1ccc(CN2C[C@H]3CCCN3c3cc(Br)ccc3S2(=O)=O)cc1 was read as HT1080 IDH1KD tx 2.59µM*, DT40 TDP1 no CPT 0.92µM*, HT1080NT lethal inconclusive, TDP1 cell CPT 2.06µM* and IL1B secr inh 89.7.
COc1ccc(N2CCN(c3cc(C)nc4ccc(OC)cc34)CC2)cc1 was read as HT1080 IDH1KD tx inconclusive, DT40 TDP1 no CPT 23.1µM*, HT1080NT lethal -29.0%, 12-LOX inh inconclusive, TDP1 cell CPT 14.6µM* and IL1B secr inh -1.5.
Screening Cc1ccc(C2=NN3C(C2)c2ccccc2OC32C(=O)Nc3ccccc32)cc1 (configuration not stated) returned HT1080 IDH1KD tx inconclusive, DT40 TDP1 no CPT inconclusive, HT1080NT lethal inconclusive, 12-LOX inh inconclusive, TDP1 cell CPT inconclusive and IL1B secr inh -13.4.
`Cc1cccc(C(=O)Nc2ccc(-c3nc4cc(C(C)C)ccc4o3)cc2)c1` gave DT40 TDP1 no CPT 16.4µM*, 12-LOX inh -16.1% and TDP1 cell CPT 16.4µM*.
For CC(C)c1cc(C(=O)N[C@@H]2COCC[C@@H]2OCc2ccccn2)nc(N)n1 the results were 12-LOX inh 43.4%.
Screening CCOc1ccc(-c2cc(C(=O)NCCc3cccs3)[nH]n2)cc1 returned 12-LOX inh -0.6%.
For CCOc1ccc(/C=N/OCC(=O)NCc2ccco2)cc1 the results were HT1080 IDH1KD tx -18.8%, DT40 TDP1 no CPT 23.1µM*, HT1080NT lethal 3.4%, 12-LOX inh 7.1%, TDP1 cell CPT inconclusive and IL1B secr inh 3.6.
For Cc1ccc(C(=O)N(C)Cc2ccccc2C(F)(F)F)cc1 the results were 12-LOX inh 29.0%[176 µM].
Screening Cc1ccc(Oc2nnc(-c3cccs3)c3ccccc23)cc1C returned HT1080 IDH1KD tx inconclusive, DT40 TDP1 no CPT inconclusive, HT1080NT lethal inconclusive, 12-LOX inh -27.3%, TDP1 cell CPT 18.4µM* and IL1B secr inh -23.2.
For Cc1ccc2c(CNCCc3ccccc3)c(C(=O)O)n(Cc3ccccc3C)c2c1 the results were DT40 TDP1 no CPT inconclusive, 12-LOX inh -1.6% and TDP1 cell CPT inconclusive.
O=c1c2c(n3nnnc3n1-c1ccccc1)-c1ccccc1CC21CCCC1 was read as HT1080 IDH1KD tx -7.7%, DT40 TDP1 no CPT inconclusive, HT1080NT lethal -2.1%, 12-LOX inh 131.4%, TDP1 cell CPT 2.31µM* and IL1B secr inh 21.2.
